The record followed here is PubChem BioAssay (NCATS).

Records with an inconclusive call do not appear. A number with no mark means an inactive call. The source made the active and inactive calls. Calls follow the shape of the dose curve; as a rule, active = well fitted inhibition curve with a large enough effect; inconclusive = small, poorly fitted or top-dose-only effect; inactive = flat fitted curve, though single readings scatter.
% is scaled to controls: 0 for no effect and ±100 for the full control effect.

Chain of Calcium and integrin-binding protein 1 (Homo sapiens) (Q99828 whole entry, looked up): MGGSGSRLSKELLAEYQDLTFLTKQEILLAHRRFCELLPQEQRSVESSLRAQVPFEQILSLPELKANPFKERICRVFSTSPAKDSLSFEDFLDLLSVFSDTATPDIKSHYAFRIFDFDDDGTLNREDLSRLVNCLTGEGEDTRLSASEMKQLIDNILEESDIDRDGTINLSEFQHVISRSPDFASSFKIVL

The target of this experiment is Calcium and integrin-binding protein 1 (Homo sapiens) (UniProt Q99828). Briefly: Primary qHTS for Identification of Calcium Integrin Binding Protein 1 (CIB1) Competitor (AID 1508620). Also: top concentration of the series differs between compounds. The conditions noted are these: CIB1-GST / FITC-alphaIIb peptide fluorescence polarization; series mostly up to 57.7 µM; activity change, negative = inhibition: at the top concentration. The essentials:
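Fluorescence polarization competition: GST-tagged CIB1 (1 uM final) preincubated with compound 15 min at room temperature, then FITC-labelled alphaIIb peptide (100 nM final) added. After 15 min at room temperature, polarization read at Ex 480/Em 540.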
A general note: In qHTS, concentration-response curves come from the screen itself.
On to `CCC(=O)N[C@@H]1Cc2ccccc2[C@H](c2ccccc2)C1`, for which the “activity change, negative = inhibition” value was -7.85% [at 114 µM]. The same measure, in the same setting: the same measure for `C[C@@H]1C(=O)O[C@H]2CC34[C@H]5C[C@@H](C(C)(C)C)C36[C@@H](OC(=O)[C@@H]6O)OC4(C(=O)O5)[C@]21O` (stereo partly drawn): 1.41% [at 114 µM]; for `C#Cc1cnc2[nH]c(=O)n(C(CC)CC)c2n1`: 1.47% [at 114 µM].

For the compound `C=C1CC2C3(C)C(OC(C)=O)CC(=O)OC(C)(C)C3C(O)C(OC(C)=O)C2(C)C2C(=O)OC(C)C(=O)C12C` (stereo not drawn), the “activity change, negative = inhibition” value is 2.69%. The same measure, in the same setting: next, `CC1=CC(=O)C2C(C)(C)CCCC2(C)C12CCC1(COC(=O)C1)O2` (stereo not drawn): -14.7%. `NS(=O)(=O)NCCNc1nonc1C(=Nc1ccc(F)c(Br)c1)NO`: the Potency entry is “inactive”. As to `C/C(=C\CCC(C(=O)O)C1CCC2(C)C3=C(CCC12C)C1(C)CCC(=O)C(C)(C)C1CC3)C(=O)O` (stereo not drawn), the “activity change, negative = inhibition” value is 0.831%.

As to `N[C@@H](CC(=O)N1CCn2c(nnc2C(F)(F)F)C1)Cc1[nH]nc2c(F)c(F)ccc12`, the “activity change, negative = inhibition” value is -6.16% [at 114 µM].
